The campaign covered roughly 2,200 compounds. About 1,300 (59%) were called active. The rule behind the calls is not given here. The set was probably picked from earlier hits. Not all results are given here. Where a call stands in place of a potency, no number is given. Potency and affinity values are given separately.
experiment: human monocytic cell viability reduction – S. typhimurium screen hits, cytotoxicity control for Salmonella PhoP regulon inhibitors, dose response (AID 2253); conditions: THP-1 viability, CellTiter-Glo luminescence, 72 h; series mostly up to 50 µM

Row | Compound | outcome
1 | CCOc1ccc(Nc2nc(NCCN3CCOCC3)nc(OC)n2)cc1 | inactive
2 | CCOc1ccc(NC(=O)CCC(=O)n2nc(C)cc2C)cc1 | inactive
3 | CNc1nc(Sc2ccccc2)cc(C(F)(F)F)n1 | inactive
4 | Cc1ccc(/C(O)=C2\C(=O)C(=O)N(CC(C)O)C2c2cccc(F)c2)cc1 (stereo not drawn) | inactive
5 | NC(=O)CCc1c[nH]c2ccccc12 | inactive
6 | CCOC(=O)CCCc1c[nH]c2ccccc12 | inactive
7 | CC1COc2c(N3CCN(C)CC3)c(F)cc3c(=O)c(C(=O)O)cn1c23 (stereo not drawn) | inactive
8 | CCOC(=O)c1c(/N=C/c2ccc(O)cc2O)sc2c1CCC2 | inactive
9 | Cn1ncc(N=Cc2ccccc2O)c1C(=O)Nc1ccccc1 | inactive
10 | CCCc1ccc(C(=O)CCC(=O)O)cc1 | inactive
11 | CCOC(=O)c1ccccc1C(=O)N1CCOCCOCCOCC1 | inactive
12 | COc1ccccc1N1CCN(C(=O)CSc2nc3ccccc3o2)CC1 | inactive
13 | COc1ccc(C2C(C#N)=C(N)OC3=C2C(=O)CCC3)cc1Cn1cc([N+](=O)[O-])cn1 (stereo not drawn) | inactive
14 | Cc1ccc2nc(SCC(=O)c3c(C)[nH]c4ccccc34)[nH]c2c1 | inactive
15 | CCOC(=O)c1[nH]c2ccccc2c1NC(=O)C(C)(C)C | inactive
16 | CNC(=O)CSc1nnc(-c2cccnc2)n1CCc1ccccc1 | inactive
17 | CCCCC1CCC(C(=O)Nc2ccccc2)CC1 (stereo not drawn) | inactive
18 | Cn1cnnc1SCC(=O)Nc1cccc(C(=O)O)c1 | inactive
19 | Cc1cccc(NC(=O)c2ccc(Cn3cc(C(F)(F)F)ccc3=O)cc2)c1 | inactive
20 | S=C(c1ccc2c(c1)OCO2)N1CCCC1 | inactive
21 | c1ccc(-c2ncnc3nc4n(c23)CCC4)cc1 | inactive
22 | Cc1c(Cl)cccc1NC(=O)CSc1ncnc2c1cnn2CCc1ccccc1 | inactive
23 | COC(=O)C1C(O)C(C)C(O)C(C)(O)/C=C\C=C(/C)C(=O)Nc2c(C)c(OC(C)=O)c3c(c2O)C(=O)C(C)=C2OCOC(=C23)/C(C)=C/C(C)(O)C(O)C(C)C1O (stereo not drawn) | inactive
24 | CCSc1nnc(NC(=O)Cc2cccc(OC)c2)s1 | inactive

Row | Compound | outcome
25 | CNc1nnc(-c2cccc(N(C)C)c2)s1 | inactive
26 | O=C(COc1ncnc2sccc12)N1CCN(S(=O)(=O)c2ccc(Cl)cc2)CC1 | inactive
27 | COc1cccc(OCC(O)CN2CCN(c3ccccn3)CC2)c1 (stereo not drawn) | inactive
28 | C=CCOc1ccccc1CNCCCN1CCOCC1 | inactive
29 | COc1ccc(OC)c(NC(=S)NCCCN2CCOCC2)c1 | inactive
30 | Cc1ccc(NC(=S)NCCc2ccccc2)c(C)c1 | inactive
31 | O=C(O)c1cc(NCc2ccc3c(c2)OCO3)ccc1N1CCOCC1 | inactive
32 | c1ccc(Cn2nnc3c(NCc4ccc5c(c4)OCO5)nc(C4CC4)nc32)cc1 | inactive
33 | COc1ccc(NC(=O)CN2CCCCC2)c([N+](=O)[O-])c1 | inactive
34 | CCOc1ccc(N/C=C/C(=O)c2ccc(OC)cc2)c([N+](=O)[O-])c1 | inactive
35 | CCCc1nnc(NC(=O)c2cn(CC)c3cc(N4CCN(C)CC4)c(F)cc3c2=O)s1 | inactive
36 | Cc1nc(SCC(=O)NC(C)c2ccccc2)c2oc3ccccc3c2n1 (stereo not drawn) | inactive
37 | CCCn1c(SCC(=O)NCCc2ccccc2)nnc1-c1cccnc1 | inactive
38 | Cn1ccnc1C(O)c1ccc(OCc2ccccc2)cc1 (stereo not drawn) | inactive
39 | CCOC(=O)c1c(N)ssc1=S | inactive
40 | O=S1(=O)CC(O)C(Nc2ccccc2Cl)C1 (stereo not drawn) | inactive
41 | NC(=O)c1c(N)sc2c1CCCCC2 | inactive
42 | O=C(Nc1cnn(Cc2ccc(F)cc2)c1)c1cnccn1 | inactive
43 | O=C(Nc1cnc2ccccc2c1)N1CCOCC1 | inactive
44 | CC(C)(C)n1ncc2c(=O)n(CC(=O)Nc3ccc4c(c3)OCO4)cnc21 | inactive
45 | CC(C)n1cc(C(=O)N2CCCC(N3CCN(c4ccc(F)cc4)CC3)C2)cn1 (stereo not drawn) | inactive
46 | O=[N+]([O-])c1ccc(N2CCN(CCOc3nonc3-c3ccccc3)CC2)c(Cl)c1 | inactive
47 | Cc1ccc(-n2nnnc2SCC(=O)Nc2ncc(Cc3ccccc3Cl)s2)cc1 | inactive
48 | Cc1ccc(NS(=O)(=O)c2ccc(N3C(=O)CCC3=O)cc2)cc1 | inactive

Row | Compound | outcome
49 | CCC(CC)C(=O)N1c2ccc(F)cc2CCC1C (stereo not drawn) | inactive
50 | CCOC(=O)N1CCN(C(=O)c2cn(CC)c3cc(N4CCN(C)CC4)c(F)cc3c2=O)CC1 | inactive
51 | Nc1[nH]c(=O)ncc1F | inactive
52 | O=C(NCCc1cn2ccccc2n1)c1ccccc1F | inactive
53 | Cc1nnc(NC(=O)CSc2ncnc3scc(-c4ccccc4)c23)s1 | inactive
54 | CC(C)CCn1c(SCC(=O)N2CC(=O)Nc3ccccc32)nc2scc(-c3cccs3)c2c1=O | inactive
55 | COc1ccc(/C=N/NC(=O)CC(=O)NCc2cccnc2)cc1 | inactive
56 | COC(=O)c1ccccc1Oc1cnc2ccccc2n1 | inactive
57 | COC(=O)c1ccc(NC(=S)Nc2ccc3ccccc3c2)cc1 | inactive
58 | CC(=O)N1CCN(c2cc3c(cc2F)c(=O)c(C(=O)O)cn3C2CC2)CC1 | inactive
59 | Cn1c(CO)cnc1SCc1ccc([N+](=O)[O-])cc1 | inactive
60 | CC(=O)c1sc(NC(=O)COc2ccc([N+](=O)[O-])cc2)nc1C | inactive
61 | CCOC(=O)CC(=O)CSc1nc2c(c(C)c1C#N)CCC2 | inactive
62 | Cc1cc2c(c(=O)n1C)C(Cc1ccccc1)C(C#N)=C(N)O2 (stereo not drawn) | inactive
63 | O=C1Nc2ccccc2C(O)(C(=O)N2CCCCC2)N1c1ccccc1 (stereo not drawn) | inactive
64 | O=C1CC(c2ccccc2)n2ncnc2N1 (stereo not drawn) | inactive
65 | NC1CCN(c2c(F)cc3c(=O)c(C(=O)O)cn(C4CC4)c3c2Cl)C1 (stereo not drawn) | inactive
66 | Cc1ccc(CCNC(=O)C2CCCN(S(=O)(=O)c3c(C)noc3C)C2)cc1 (stereo not drawn) | inactive
67 | Cc1ccc(CCNC(=O)C2CCN(S(=O)(=O)N3CCCC3)CC2)cc1 | inactive
68 | O=C(CSc1nccc(=O)[nH]1)N1c2ccccc2CCc2ccccc21 | inactive
69 | CCN(CCO)Cc1csc2ccccc12 | inactive
70 | Cc1cc(C(=O)N/N=C/C=C/c2ccc3c(c2)OCO3)n[nH]1 | inactive
71 | Cc1cc(C(=O)N/N=C/c2cccc([N+](=O)[O-])c2O)n[nH]1 | inactive
72 | O=C(N/N=C/c1cccn1-c1ccc([N+](=O)[O-])cc1)C(O)c1ccccc1 (stereo not drawn) | inactive

Row | Compound | outcome
73 | Cc1nc2ccccn2c1C(=O)N/N=C/c1ccccc1[N+](=O)[O-] | inactive
74 | CC1(C)CC2CC(C)(CN2C(=O)COC(=O)c2n[nH]c(=O)c3ccccc23)C1 (stereo not drawn) | inactive
75 | CCOC(=O)c1sc2nccc(N(C)C)c2c1N=CNOCc1c(F)cccc1Cl | inactive
76 | O=C(Cn1cnc2ccccc2c1=O)NCc1ccco1 | inactive
77 | O=C(CCCNS(=O)(=O)c1ccccc1)NCc1ccco1 | inactive
78 | O=C1CSC(=S)N1c1ccc(F)cc1 | inactive
79 | COc1ccc(OC)c(C(=O)C2COC(=O)C2)c1 (stereo not drawn) | inactive
80 | Cc1cc2ncn(CC(O)COc3cccc(C(=O)O)c3)c2cc1C (stereo not drawn) | inactive
81 | COc1ccc(C2C(C(=O)c3cccs3)=C(O)C(=O)N2c2nnc(C)s2)cc1OC (stereo not drawn) | inactive
82 | Brc1ccc(OCCn2ccnc2)cc1 | inactive
83 | Clc1ccccc1OCCn1ccnc1 | inactive
84 | COc1ccc2c(c1)cc1n2CCN2CCCN=C12 | inactive
85 | CCn1cc(C(=O)NCc2ccncc2)c(=O)c2cc(F)c(N3CCN(C(=O)c4ccco4)CC3)cc21 | inactive
86 | O=C1CC(N2CCN(Cc3ccccc3)CC2)C(=O)N1c1ccccc1 (stereo not drawn) | inactive
87 | O=C(CCCOc1ccccc1)N1CCCc2ccccc21 | inactive
88 | C(=N\N1CCN(Cc2ccccc2)CC1)/c1cccnc1 | inactive
89 | CC(C)(C)c1ccc(-c2n[nH]c(=S)n2/N=C/c2ccncc2)cc1 | inactive
90 | O=C(CCN1CCc2ccccc2C1)Nc1ccccc1F | inactive
91 | CCn1nnc(-c2ccccc2NC(=O)c2ccc(-n3cnnn3)cc2)n1 | inactive
92 | N#Cc1nc(-c2cccs2)oc1NCCCN1CCOCC1 | inactive
93 | CCOc1ccc(/C(O)=C2\C(=O)C(=O)N(CCN(C)C)C2c2cccc(OC)c2OC)cc1Cl (stereo not drawn) | inactive
94 | O=C(CCn1nnc(-c2cccs2)n1)NCc1ccccc1Cl | inactive
95 | COc1ccc(C(=O)COc2nc(C)cc(C)c2C#N)cc1 | inactive
96 | CCc1nc2cc(Cl)c(Cl)cc2[nH]1 | inactive

Row | Compound | outcome
97 | CC(=O)Nc1c(O)nc(SCC(=O)N2CCN(c3ccc(F)cc3)CC2)[nH]c1=O | inactive
98 | O=C(NCCCN1CCCC1=O)c1ccc(Cl)c(NS(=O)(=O)c2ccc(F)cc2)c1 | inactive
99 | CC(C)(C)NC(=O)CSc1nnc(-c2ccncc2)o1 | inactive
100 | CC(=O)NCCOc1c(C)cc(S(N)(=O)=O)cc1C | inactive
101 | Cn1cccc1CC(=O)N/N=C/C(Cl)=C/c1ccccc1 | inactive
102 | CC1(C)CC(=O)c2c(nc3ccccc3c2N)C1 | inactive
103 | Cc1cc(C(=O)N2CCN(C/C=C/c3ccccc3)CC2)no1 | inactive
104 | CC(CCc1ccccc1)NC(=O)c1ccccc1 (stereo not drawn) | inactive
105 | COCc1cc(C)nc(N2CCc3ccccc32)c1C#N | inactive
106 | COc1ccc(-c2cnn3c(N)c(S(=O)(=O)C(C)(C)C)cnc23)cc1 | inactive
107 | Brc1ccc(NC2=Nc3ccccc3CC2)cc1 | inactive
108 | COc1cc(C2NC(=O)NC(c3ccccc3)=C2C(C)=O)ccc1OCC(=O)O (stereo not drawn) | inactive
109 | COc1ccc(S(=O)(=O)n2nc(OC(=O)c3cccs3)cc2N)cc1 | inactive
110 | Nc1cc(N)nc(SCC(=O)Nc2ccc3c(c2)OCCCO3)n1 | inactive
111 | Cc1ccc2cc(C(=O)O)c(C)nc2c1 | inactive
112 | Cc1cc([N+](=O)[O-])cc2ncccc12 | inactive
113 | O=C(NCc1cccnc1)c1ccc(Cl)cc1[N+](=O)[O-] | inactive
114 | CCOc1cc(C2C(C(=O)OC)=C(C)N=C3SCCC(=O)N32)ccc1OC(C)=O (stereo not drawn) | inactive
115 | COc1ccc(Oc2coc3cc(OC(=O)c4cccs4)ccc3c2=O)cc1 | inactive
116 | Cc1cc(C)nc(N(C#N)C(C)C(=O)N(C)C)n1 (stereo not drawn) | inactive
117 | Cc1cccnc1N(C(=O)Nc1ccccc1)C1=NCC(C)(C)S1 | inactive
118 | O=C(NC(=Nc1ccccc1)N1CCOCC1)Nc1ccccc1 | inactive

From PubChem BioAssay AID2253 (Southern Research Specialized Biocontainment Screening …, 2010)
